Laboratory results taken from the supplement of paper PMC8728848.
The entries come from a sample that favours the strongest signals as a whole.

Columns and labels:
Assay in all cases: glycan array binding signal (z-score within array); higher = stronger binding
Conditions in all cases: glycan notation: IUPAC condensed, linker removed
[1] = tested on: Glc(a1-6)Glc(a1-6)Glc
Procedure, shortened: (§1)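 The Consortium for Functional Glycomics database supplied 3228 glycan arrays, of which those lacking an available protein sequence were dropped. The binding signal, a within-array Z-score, was averaged across arrays of the same protein sequence and across linkers. Negative scores can be read as non-binding.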

[2] = tested on: Glc(b1-4)Glc
Procedure, shortened: as §1

[3] = tested on: Glc(b1-6)Glc
Procedure, shortened: as §1

[4] = tested on: GlcA(b1-3)Gal
Procedure, shortened: as §1

[5] = tested on: GlcA(b1-3)GlcNAc
Procedure, shortened: as §1

[6] = tested on: GlcA3S(b1-3)Gal(b1-4)GlcNAc(b1-2)Man
Procedure, shortened: as §1

[7] = tested on: GalNAc3S(b1-4)GlcNAc
Procedure, shortened: as §1

[8] = tested on: Glc(a1-4)Glc(a1-4)Glc(a1-4)Glc
Procedure, shortened: as §1

[9] = tested on: GalNAc4S6S(b1-4)GlcNAc
Procedure, shortened: as §1

[10] = tested on: Glc(a1-4)Glc
Procedure, shortened: as §1

Sequence of SpGH101 (Streptococcus pneumoniae), Q8DR60 (Q8DR60 42-1567): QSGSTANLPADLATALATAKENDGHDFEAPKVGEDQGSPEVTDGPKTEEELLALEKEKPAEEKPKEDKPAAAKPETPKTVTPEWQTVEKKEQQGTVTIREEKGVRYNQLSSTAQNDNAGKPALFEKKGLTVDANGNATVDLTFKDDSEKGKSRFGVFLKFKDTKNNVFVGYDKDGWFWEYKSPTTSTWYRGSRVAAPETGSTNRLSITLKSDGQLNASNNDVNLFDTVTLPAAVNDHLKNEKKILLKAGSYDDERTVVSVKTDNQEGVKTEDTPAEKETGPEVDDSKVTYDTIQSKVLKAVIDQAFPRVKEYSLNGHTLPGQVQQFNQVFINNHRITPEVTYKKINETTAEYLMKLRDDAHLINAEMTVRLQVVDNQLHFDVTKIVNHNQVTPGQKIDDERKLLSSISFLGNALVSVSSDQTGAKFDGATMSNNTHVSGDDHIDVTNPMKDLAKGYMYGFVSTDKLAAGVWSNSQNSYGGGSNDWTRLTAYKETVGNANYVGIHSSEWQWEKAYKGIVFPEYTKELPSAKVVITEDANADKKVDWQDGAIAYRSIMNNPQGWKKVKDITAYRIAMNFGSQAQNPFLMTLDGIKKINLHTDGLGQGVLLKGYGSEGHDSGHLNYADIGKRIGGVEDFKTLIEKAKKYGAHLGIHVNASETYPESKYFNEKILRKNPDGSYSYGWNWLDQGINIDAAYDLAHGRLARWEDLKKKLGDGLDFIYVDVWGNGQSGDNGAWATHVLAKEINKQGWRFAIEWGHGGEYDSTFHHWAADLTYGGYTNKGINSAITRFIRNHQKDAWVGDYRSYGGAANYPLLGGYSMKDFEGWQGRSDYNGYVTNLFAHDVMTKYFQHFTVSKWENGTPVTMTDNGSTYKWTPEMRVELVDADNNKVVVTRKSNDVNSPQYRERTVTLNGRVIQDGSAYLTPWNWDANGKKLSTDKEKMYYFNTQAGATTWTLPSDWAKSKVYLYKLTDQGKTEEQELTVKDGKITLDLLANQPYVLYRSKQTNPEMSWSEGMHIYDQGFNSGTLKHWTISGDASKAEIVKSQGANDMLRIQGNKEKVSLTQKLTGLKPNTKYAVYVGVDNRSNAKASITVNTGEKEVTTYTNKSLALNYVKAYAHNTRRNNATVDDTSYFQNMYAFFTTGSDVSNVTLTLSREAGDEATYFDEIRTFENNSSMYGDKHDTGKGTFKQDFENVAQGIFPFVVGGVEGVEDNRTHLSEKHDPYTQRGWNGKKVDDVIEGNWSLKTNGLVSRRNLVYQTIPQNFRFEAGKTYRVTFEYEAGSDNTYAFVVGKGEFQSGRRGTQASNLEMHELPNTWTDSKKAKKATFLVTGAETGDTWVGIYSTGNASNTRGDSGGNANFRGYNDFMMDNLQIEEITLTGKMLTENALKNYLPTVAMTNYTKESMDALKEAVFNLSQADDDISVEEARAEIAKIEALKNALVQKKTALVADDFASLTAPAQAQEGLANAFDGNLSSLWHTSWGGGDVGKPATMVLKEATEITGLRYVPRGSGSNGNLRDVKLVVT
Sequence of GspB (Streptococcus gordonii), Q939N5 (Q939N5 whole entry): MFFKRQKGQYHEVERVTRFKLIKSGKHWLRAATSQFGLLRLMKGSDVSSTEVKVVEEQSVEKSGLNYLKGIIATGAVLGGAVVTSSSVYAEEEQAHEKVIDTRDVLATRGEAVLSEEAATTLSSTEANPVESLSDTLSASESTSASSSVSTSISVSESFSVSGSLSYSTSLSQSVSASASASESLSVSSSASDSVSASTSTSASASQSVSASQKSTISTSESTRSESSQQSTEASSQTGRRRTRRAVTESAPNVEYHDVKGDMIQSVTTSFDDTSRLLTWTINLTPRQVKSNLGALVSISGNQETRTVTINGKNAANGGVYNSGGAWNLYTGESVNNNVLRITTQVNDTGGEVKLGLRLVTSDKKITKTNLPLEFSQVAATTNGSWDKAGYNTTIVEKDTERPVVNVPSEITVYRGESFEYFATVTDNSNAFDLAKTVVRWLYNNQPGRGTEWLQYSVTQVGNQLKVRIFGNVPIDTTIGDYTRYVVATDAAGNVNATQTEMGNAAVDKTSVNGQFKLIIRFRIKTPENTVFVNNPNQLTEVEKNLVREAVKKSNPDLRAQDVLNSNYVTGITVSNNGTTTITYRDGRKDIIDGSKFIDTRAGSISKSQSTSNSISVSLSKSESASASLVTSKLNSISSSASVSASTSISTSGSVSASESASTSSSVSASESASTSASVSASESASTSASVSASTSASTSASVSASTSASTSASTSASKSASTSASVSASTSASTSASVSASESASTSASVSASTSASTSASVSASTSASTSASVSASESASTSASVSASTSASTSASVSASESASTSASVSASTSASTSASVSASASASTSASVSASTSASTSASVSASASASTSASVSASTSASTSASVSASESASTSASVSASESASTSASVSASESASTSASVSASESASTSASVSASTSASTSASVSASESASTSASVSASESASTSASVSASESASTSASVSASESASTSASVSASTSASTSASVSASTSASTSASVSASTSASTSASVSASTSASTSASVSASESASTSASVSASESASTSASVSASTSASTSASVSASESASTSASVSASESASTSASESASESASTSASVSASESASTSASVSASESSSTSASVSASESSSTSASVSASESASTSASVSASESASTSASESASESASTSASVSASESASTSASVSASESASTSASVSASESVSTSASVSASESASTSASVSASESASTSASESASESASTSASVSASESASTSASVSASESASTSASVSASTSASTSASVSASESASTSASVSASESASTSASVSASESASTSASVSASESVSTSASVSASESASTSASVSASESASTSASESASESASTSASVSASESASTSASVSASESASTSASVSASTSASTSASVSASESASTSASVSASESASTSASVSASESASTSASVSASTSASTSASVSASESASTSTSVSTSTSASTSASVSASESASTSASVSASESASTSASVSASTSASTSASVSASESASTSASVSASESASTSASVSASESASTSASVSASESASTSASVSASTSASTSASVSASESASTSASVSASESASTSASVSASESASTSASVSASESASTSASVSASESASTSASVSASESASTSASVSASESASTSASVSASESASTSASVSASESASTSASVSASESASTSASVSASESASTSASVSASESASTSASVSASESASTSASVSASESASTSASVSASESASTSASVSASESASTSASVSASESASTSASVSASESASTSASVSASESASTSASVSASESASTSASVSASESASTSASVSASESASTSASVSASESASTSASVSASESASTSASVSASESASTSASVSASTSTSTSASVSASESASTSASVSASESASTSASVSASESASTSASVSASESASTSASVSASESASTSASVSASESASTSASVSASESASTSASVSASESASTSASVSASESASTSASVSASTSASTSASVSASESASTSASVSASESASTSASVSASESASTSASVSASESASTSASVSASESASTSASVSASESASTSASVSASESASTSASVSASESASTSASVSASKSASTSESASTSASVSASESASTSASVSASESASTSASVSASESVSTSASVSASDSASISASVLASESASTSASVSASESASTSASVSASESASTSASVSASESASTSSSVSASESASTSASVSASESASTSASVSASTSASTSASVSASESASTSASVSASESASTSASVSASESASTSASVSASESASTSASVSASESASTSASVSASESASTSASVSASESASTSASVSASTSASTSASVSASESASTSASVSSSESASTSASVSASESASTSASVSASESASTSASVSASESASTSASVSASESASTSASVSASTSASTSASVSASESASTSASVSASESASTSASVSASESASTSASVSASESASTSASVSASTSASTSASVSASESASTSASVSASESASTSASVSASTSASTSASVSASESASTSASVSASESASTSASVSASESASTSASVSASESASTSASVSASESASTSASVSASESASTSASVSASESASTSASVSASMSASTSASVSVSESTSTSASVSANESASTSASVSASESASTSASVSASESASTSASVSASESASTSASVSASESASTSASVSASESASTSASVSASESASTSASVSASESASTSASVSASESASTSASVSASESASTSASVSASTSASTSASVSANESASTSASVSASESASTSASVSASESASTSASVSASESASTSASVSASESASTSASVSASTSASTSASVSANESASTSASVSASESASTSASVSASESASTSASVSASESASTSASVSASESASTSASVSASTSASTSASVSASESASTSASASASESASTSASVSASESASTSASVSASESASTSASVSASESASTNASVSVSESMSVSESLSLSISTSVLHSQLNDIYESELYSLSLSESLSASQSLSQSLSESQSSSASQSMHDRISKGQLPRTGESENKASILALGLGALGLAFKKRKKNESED

SpGH101 (Streptococcus pneumoniae), Q8DR60
glycan array binding signal (z-score) [1]: -0.103
glycan array binding signal (z-score) [2]: -0.147
glycan array binding signal (z-score) [3]: -0.186
glycan array binding signal (z-score) [4]: -0.183
glycan array binding signal (z-score) [5]: 3.66

AgI/IIC123-GFP (Streptococcus mutans)
glycan array binding signal (z-score) [6]: 3.12

AgI/II Vhelical-GFP (Streptococcus mutans)
glycan array binding signal (z-score) [7]: -0.11
glycan array binding signal (z-score) [8]: -0.13
glycan array binding signal (z-score) [1]: -0.269

GspB (Streptococcus gordonii), Q939N5
glycan array binding signal (z-score) [4]: -0.677

LcI (Legionella pneumophila)
glycan array binding signal (z-score) [9]: -0.709

SiiE (Salmonella typhimurium), A0A0H3NVH0
glycan array binding signal (z-score) [10]: -0.099
